Laboratory results: PubChem BioAssay (NCI)
The panel holds about 83,000 compounds, 20% with a hit somewhere; the sample as a whole holds those more often.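 Percent growth is the endpoint: 0 to 100 indicates growth inhibition (40 means 60% inhibition), 0 means no net growth, and negative values indicate cell death.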 Calls of active or inactive are those of the source. How the source made its calls: active means growth percent below 10; inactive means the rest.

Tests used:
Test in all cases: NCI-60 one-dose screen, 48 h (100 = growth as untreated, 0 = no growth, -100 = all killed)
Details in all cases: 10 µM unless noted
[1] = tested on: NCI-H23 lung
[2] = tested on: NCI-H226 lung
[3] = tested on: NCI-H322M lung
[4] = tested on: HOP-62 NSCLC
[5] = tested on: NCI-H460 lung
[6] = tested on: HOP-92 NSCLC
[7] = tested on: NCI-H522 lung
[8] = tested on: A549/ATCC NSCLC
[9] = tested on: 786-0 renal
[10] = tested on: COLO 205 colon
[11] = tested on: DU-145 prostate
[12] = tested on: K-562 leukemia
[13] = tested on: MALME-3M melanoma
[14] = tested on: MDA-MB-231 breast
[15] = tested on: RXF 393 renal
[16] = tested on: SF-268 CNS
[17] = tested on: SF-295 CNS
[18] = tested on: SF-539 CNS
[19] = tested on: UACC-257 melanoma
[20] = tested on: M14 melanoma

Measured: growth

COc1cc(/C=C2\CN(C(=O)CCN3CCC(=NO)CC3)C/C(=C\c3cc(OC)c(OC)c(OC)c3)C2=O)cc(OC)c1OC
active: [1] -21.9% | [2] -6.36% | [3] -89.2% | [4] -47.2% | [5] -64% | [6] -49.2% | [7] -74.7% | [8] 2.51% | [9] -38.6% | [10] -85.8% | [11] -94% | [12] 6.55% | [13] -50.4% | [14] -73.5% | [15] -85.1% | [16] -73% | [17] -75.4% | [18] -60.5% | [19] -16.9% | [20] -46.6%

COc1cc(NCCCCN=C(N)NC(N)=NC(C)C)c2ncccc2c1
inactive: [2] 94.3% | [3] 33.6% | [4] 75.3% | [5] 74.4% | [6] 33.7% | [8] 98.9% | [9] 106% | [11] 127% | [12] 39.1% | [14] 21.3% | [15] 154% | [16] 54.1% | [17] 113% | [18] 78.1% | [19] 25.2% | [20] 92.4%
active: [1] -31.5% | [7] -6.15% | [10] -18.5% | [13] -2.65%

CC1=CC(=O)CC(C)(C)[C@@]1(O)/C=C/[C@@H](C)O
inactive: [1] 89.7% | [2] 80.8% | [3] 103% | [4] 107% | [5] 112% | [6] 97% | [7] 92.7% | [8] 87.7% | [9] 102% | [10] 110% | [11] 108% | [12] 115% | [13] 102% | [14] 93.3% | [15] 93.3% | [16] 98.1% | [17] 91.5% | [18] 102% | [19] 89.1% | [20] 102%

OCC1C2C=CC(C2)C1CO (stereo not given)
inactive: [1] 108% | [2] 109% | [3] 114% | [4] 90.9% | [5] 121% | [6] 60.5% | [7] 97% | [8] 89% | [9] 101% | [10] 191% | [11] 106% | [12] 112% | [13] 105% | [14] 103% | [15] 113% | [16] 106% | [17] 104% | [18] 126% | [19] 101% | [20] 99.9%

COc1cccc(-c2nc3sccn3c2-c2ccnc(NCCCNS(=O)(=O)c3ccc(Cl)cc3)c2)c1
inactive: [1] 54.4% | [2] 42% | [3] 74.4% | [4] 88.7% | [5] 49.9% | [6] 72% | [7] 55.5% | [8] 40.8% | [9] 58.4% | [10] 44.9% | [11] 51.3% | [12] 29.4% | [13] 74.1% | [14] 59.5% | [15] 65.3% | [16] 44.2% | [17] 42.7% | [18] 66.7% | [19] 59.4% | [20] 41.1%

O=C1OC2C(I)C3CC2C1C3c1ccccc1 (stereo not given)
inactive: [1] 94.8% | [2] 105% | [3] 139% | [4] 88.9% | [5] 117% | [6] 93.7% | [7] 110% | [8] 110% | [9] 95.2% | [10] 125% | [11] 107% | [12] 104% | [13] 136% | [14] 96.8% | [15] 113% | [16] 106% | [17] 172% | [18] 94.1% | [19] 121% | [20] 101%

CCOC(=O)c1cnc2cc(Cl)c(F)cc2c1Nc1cccc(NS(C)(=O)=O)c1
inactive: [1] 80.8% | [2] 96.4% | [3] 96.3% | [4] 95.9% | [5] 110% | [6] 67.6% | [7] 93% | [8] 112% | [9] 95.6% | [10] 124% | [11] 101% | [12] 91.4% | [13] 112% | [14] 80.6% | [15] 89.3% | [16] 90.1% | [17] 93.7% | [18] 89.2% | [19] 118% | [20] 113%

O=C(O)c1cn(C2CC2)c2cc(N3CCN(Cc4nc5c(cnn5-c5ccc([N+](=O)[O-])cc5)c(=O)[nH]4)CC3)c(F)cc2c1=O
inactive: [1] 101% | [2] 94.8% | [3] 99.1% | [4] 103% | [5] 105% | [6] 112% | [7] 95% | [8] 102% | [9] 98.9% | [10] 112% | [11] 110% | [12] 92.6% | [13] 98.1% | [14] 92.4% | [15] 107% | [16] 96.4% | [17] 105% | [18] 97.8% | [19] 106% | [20] 102%

CCC(=O)Oc1ccc(/C(=C(\C)c2ccccc2)c2ccc(OCCN(CC)CC)cc2)cc1
inactive: [1] 89.1% | [2] 95.8% | [3] 96.2% | [4] 95.3% | [5] 80.9% | [6] 61% | [7] 73.5% | [8] 84.9% | [9] 70.1% | [10] 74.6% | [11] 102% | [12] 23% | [13] 80.3% | [14] 89.7% | [15] 93.4% | [16] 85.5% | [17] 95.2% | [18] 76.9% | [19] 87.4% | [20] 69%

COc1c(Cl)cc(Cl)cc1Cl
inactive: [1] 108% | [2] 110% | [3] 129% | [4] 97.5% | [5] 97.8% | [6] 116% | [7] 103% | [8] 116% | [9] 112% | [10] 116% | [11] 111% | [12] 96.2% | [13] 143% | [14] 92.2% | [15] 121% | [16] 107% | [17] 103% | [18] 111% | [19] 122% | [20] 116%

Nc1nc(SCc2ccccc2)c2ncn(C3CCCC3)c2n1
inactive: [1] 85.7% | [2] 110% | [3] 103% | [4] 107% | [5] 98.8% | [6] 106% | [7] 76.8% | [8] 107% | [9] 98.8% | [10] 116% | [11] 101% | [12] 104% | [13] 121% | [14] 106% | [15] 99.5% | [16] 121% | [17] 101% | [18] 91.2% | [19] 129% | [20] 129%

Cc1cc(Cl)ccc1Nc1nc(C(F)(F)F)ccc1C(=O)N/N=C/c1ccc(F)cc1
inactive: [1] 16.4% | [2] 22.9% | [8] 16.5% | [10] 13.9% | [11] 35.2% | [15] 17.8% | [16] 19.6% | [17] 17.4% | [18] 24.6%
active: [3] 9.9% | [4] 5.92% | [5] 2.29% | [6] -18.1% | [7] -9.21% | [9] -50.7% | [12] 5.33% | [13] 6.12% | [14] -9.74% | [19] 8.52% | [20] 2.84%

Fc1ccc(Cc2ccc(F)cc2)cc1
inactive: [1] 102% | [2] 99.9% | [3] 105% | [4] 106% | [5] 108% | [6] 100% | [7] 90% | [8] 103% | [9] 107% | [10] 108% | [11] 113% | [12] 96.7% | [13] 106% | [14] 107% | [15] 118% | [16] 101% | [17] 113% | [18] 102% | [19] 108% | [20] 106%

CC(C)(C)n1cc(-c2ccnc(NCCNS(=O)(=O)c3ccccc3)c2)c(-c2cccc(O)c2)n1
inactive: [1] 70.3% | [2] 60.4% | [3] 78.1% | [4] 82.5% | [5] 36.7% | [6] 77.8% | [7] 57.7% | [8] 47.1% | [9] 18.5% | [11] 68.9% | [13] 59.4% | [14] 42.7% | [15] 61.6% | [16] 63.3% | [17] 48.3% | [18] 52.2% | [19] 65.8% | [20] 53.9%
active: [10] 6.61% | [12] 7.69%

Nc1cccc(-c2nc3sccn3c2-c2ccnc(NCCCNS(=O)(=O)c3ccc(C(F)(F)F)cc3)n2)c1
active: [1] 4.88% | [2] 2.96% | [5] 2.98% | [7] 8.73% | [10] 6.24% | [12] 8.49% | [13] -2.19% | [17] -11.3% | [20] 9.8%
inactive: [3] 19.4% | [4] 19.5% | [6] 71.4% | [8] 12.8% | [9] 23.6% | [11] 13.5% | [14] 21% | [15] 19.7% | [16] 14.6% | [18] 16.5% | [19] 18.8%
